This excerpt belongs to a sample that is enriched for the strongest signals.
Legend:
Assay in all cases: glycan array binding signal (z-score within array); higher = stronger binding
Conditions in all cases: glycan notation: IUPAC condensed, linker removed
[1] = target: Fuc(a1-2)Gal(b1-3)[Fuc(a1-4)]GlcNAc(b1-2)Man(a1-3)[Fuc(a1-2)Gal(b1-3)[Fuc(a1-4)]GlcNAc(b1-2)Man(a1-3)]Man(b1-4)GlcNAc(b1-4)GlcNAc
In short: (§1)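 The binding signal is a Z-score computed within each array and averaged over linkers. Arrays of the same protein sequence at different concentrations or buffers were also averaged together. Data originate from 3228 arrays in the Consortium for Functional Glycomics database, kept only where the protein sequence was available.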

Fuc(a1-2)Gal(b1-4)Glc = target: Fuc(a1-2)Gal(b1-4)Glc
In short: as §1

[2] = target: Fuc(a1-2)Gal(b1-4)GlcNAc(b1-2)[Fuc(a1-2)Gal(b1-4)GlcNAc(b1-4)]Man(a1-3)[Fuc(a1-2)Gal(b1-4)GlcNAc(b1-2)Man(a1-6)]Man(b1-4)GlcNAc(b1-4)GlcNAc
In short: as §1

[3] = target: Fuc(a1-2)Gal(b1-4)GlcNAc(b1-6)GalNAc
In short: as §1

[4] = target: Fuc(a1-2)Gal(b1-4)[Fuc(a1-3)]GlcNAc(b1-2)Man(a1-3)[Fuc(a1-2)Gal(b1-4)[Fuc(a1-3)]GlcNAc(b1-2)Man(a1-6)]Man(b1-4)GlcNAc(b1-4)[Fuc(a1-6)]GlcNAc
In short: as §1

[5] = target: Fuc(a1-2)[Gal(a1-3)]Gal(b1-3)GlcNAc(b1-2)Man(a1-3)[Fuc(a1-2)[Gal(a1-3)]Gal(b1-3)GlcNAc(b1-2)Man(a1-6)]Man(b1-4)GlcNAc(b1-4)GlcNAc
In short: as §1

[6] = target: Fuc(a1-2)[Gal(a1-3)]Gal(b1-4)GlcNAc(b1-2)Man
In short: as §1

Fuc(a1-3)GlcNAc = target: Fuc(a1-3)GlcNAc
In short: as §1

[7] = target: Fuc(a1-3)[Gal3S(b1-4)]GlcNAc6S
In short: as §1

Fuc(b1-3)GlcNAc = target: Fuc(b1-3)GlcNAc
In short: as §1

[8] = target: Gal(a1-3)Gal(b1-4)GlcNAc(b1-2)Man(a1-3)[Gal(a1-3)Gal(b1-4)GlcNAc(b1-2)Man(a1-6)]Man(b1-4)GlcNAc(b1-4)GlcNAc
In short: as §1

Gal(a1-3)GalNAc = target: Gal(a1-3)GalNAc
In short: as §1

[9] = target: Gal(a1-4)Gal(b1-3)GlcNAc(b1-2)Man(a1-3)[Gal(a1-4)Gal(b1-3)GlcNAc(b1-2)Man(a1-6)]Man(b1-4)GlcNAc(b1-4)GlcNAc
In short: as §1

Gal(a1-4)Gal(b1-4)GlcNAc = target: Gal(a1-4)Gal(b1-4)GlcNAc
In short: as §1

[10] = target: Gal(a1-4)Gal(b1-4)GlcNAc(b1-2)Man(a1-3)[Gal(a1-4)Gal(b1-4)GlcNAc(b1-2)Man(a1-6)]Man(b1-4)GlcNAc(b1-4)GlcNAc
In short: as §1

[11] = target: Gal(a1-4)Gal(b1-4)GlcNAc(b1-3)Gal(b1-4)Glc
In short: as §1

Gal(a1-6)Glc = target: Gal(a1-6)Glc
In short: as §1

Gal(b1-2)Gal = target: Gal(b1-2)Gal
In short: as §1

Gal(b1-3)Gal(b1-4)GlcNAc = target: Gal(b1-3)Gal(b1-4)GlcNAc
In short: as §1

[12] = target: Gal(b1-3)GalNAc(a1-3)[Fuc(a1-2)]Gal(b1-4)Glc
In short: as §1

[13] = target: Gal(b1-3)GalNAc(a1-3)[Fuc(a1-2)]Gal(b1-4)GlcNAc
In short: as §1

[14] = target: Gal(b1-3)GalNAc(b1-4)Gal(b1-4)Glc
In short: as §1

[15] = target: Gal(b1-3)GlcNAc(b1-3)Gal(b1-4)GlcNAc(b1-6)[Gal(b1-3)GlcNAc(b1-3)]Gal(b1-4)Glc
In short: as §1

[16] = target: Gal(b1-3)[Fuc(a1-4)]GlcNAc(b1-2)Man
In short: as §1

Gal(b1-4)GlcNAc(b1-2)Man = target: Gal(b1-4)GlcNAc(b1-2)Man
In short: as §1

[17] = target: Gal(b1-4)GlcNAc(b1-2)[Gal(b1-4)GlcNAc(b1-6)]Man(a1-6)[Gal(b1-4)GlcNAc(b1-2)Man(a1-3)]Man(b1-4)GlcNAc(b1-4)GlcNAc
In short: as §1

[18] = target: Gal(b1-4)GlcNAc(b1-3)Gal(b1-3)GlcNAc
In short: as §1

[19] = target: Gal(b1-4)GlcNAc(b1-3)Gal(b1-4)GlcNAc(b1-3)Gal(b1-4)GlcNAc(b1-3)Gal(b1-4)GlcNAc(b1-2)Man(a1-3)[Gal(b1-4)GlcNAc(b1-3)Gal(b1-4)GlcNAc(b1-3)Gal(b1-4)GlcNAc(b1-3)Gal(b1-4)GlcNAc(b1-2)Man(a1-6)]Man(b1-4)GlcNAc(b1-4)GlcNAc
In short: as §1

Gal3S6S(b1-4)GlcNAc = target: Gal3S6S(b1-4)GlcNAc
In short: as §1

[20] = target: GalNAc(b1-3)Gal(a1-4)Gal(b1-4)GlcNAc
In short: as §1

GalNAc(b1-4)GlcNAc = target: GalNAc(b1-4)GlcNAc
In short: as §1

GalNAc3S(b1-4)GlcNAc = target: GalNAc3S(b1-4)GlcNAc
In short: as §1

Glc(a1-6)Glc(a1-6)Glc = target: Glc(a1-6)Glc(a1-6)Glc
In short: as §1

[21] = target: GlcNAc(a1-4)Gal(b1-3)GlcNAc
In short: as §1

[22] = target: GlcNAc(a1-4)Gal(b1-4)GalNAc
In short: as §1

[23] = target: GlcNAc(b1-3)Gal(b1-4)GlcNAc(b1-3)Gal(b1-4)GlcNAc(b1-2)Man(a1-3)[GlcNAc(b1-3)Gal(b1-4)GlcNAc(b1-3)Gal(b1-4)GlcNAc(b1-2)Man(a1-6)]Man(b1-4)GlcNAc(b1-4)[Fuc(a1-6)]GlcNAc
In short: as §1

GlcNAc(b1-3)Man = target: GlcNAc(b1-3)Man
In short: as §1

[24] = target: GlcNAc(b1-4)Gal(b1-4)GlcNAc
In short: as §1

[25] = target: Man(a1-3)[Man(a1-6)]Man(a1-6)[Man(a1-3)]Man
In short: as §1

Man(b1-4)GlcNAc = target: Man(b1-4)GlcNAc
In short: as §1

[26] = target: Neu5Ac(a2-3)Gal(b1-3)GlcNAc(b1-4)Gal(b1-4)Glc
In short: as §1

[27] = target: Neu5Ac(a2-3)Gal(b1-4)GlcNAc(b1-2)[Neu5Ac(a2-3)Gal(b1-4)GlcNAc(b1-4)]Man(a1-3)[GlcNAc(b1-4)][Neu5Ac(a2-3)Gal(b1-4)GlcNAc(b1-4)Man(a1-6)]Man(b1-4)GlcNAc(b1-4)GlcNAc
In short: as §1

[28] = target: Neu5Ac(a2-3)Gal(b1-4)GlcNAc(b1-3)Gal
In short: as §1

[29] = target: Neu5Ac(a2-3)Gal(b1-4)GlcNAc6S
In short: as §1

[30] = target: Neu5Ac(a2-3)Gal(b1-4)[Fuc(a1-3)]GlcNAc6S
In short: as §1

[31] = target: Neu5Ac(a2-6)Gal(b1-4)GlcNAc(b1-2)Man(a1-3)Man(b1-4)GlcNAc(b1-4)GlcNAc
In short: as §1

[32] = target: Neu5Ac(a2-6)Gal(b1-4)GlcNAc(b1-2)Man(a1-3)[Gal(b1-4)GlcNAc(b1-2)Man(a1-6)]Man(b1-4)GlcNAc(b1-4)GlcNAc
In short: as §1

[33] = target: Neu5Ac(a2-6)Gal(b1-4)GlcNAc(b1-2)[Neu5Ac(a2-6)Gal(b1-4)GlcNAc(b1-4)]Man(a1-3)[GlcNAc(b1-4)][Neu5Ac(a2-6)Gal(b1-4)GlcNAc(b1-2)[Neu5Ac(a2-6)Gal(b1-4)GlcNAc(b1-6)]Man(a1-6)]Man(b1-4)GlcNAc(b1-4)GlcNAc
In short: as §1

[34] = target: Neu5Ac(a2-6)Gal(b1-4)GlcNAc(b1-2)[Neu5Ac(a2-6)Gal(b1-4)GlcNAc(b1-6)]Man(a1-6)[Neu5Ac(a2-6)Gal(b1-4)GlcNAc(b1-2)Man(a1-3)][GlcNAc(b1-4)]Man(b1-4)GlcNAc(b1-4)GlcNAc
In short: as §1

[35] = target: Neu5Ac(a2-6)Gal(b1-4)GlcNAc(b1-3)Gal(b1-4)GlcNAc(b1-6)[Gal(b1-3)]GalNAc
In short: as §1

[36] = target: Neu5Ac(a2-8)Neu5Ac(a2-3)Gal(b1-4)Glc
In short: as §1

[37] = target: Neu5Gc(a2-3)Gal(b1-3)[Fuc(a1-4)]GlcNAc
In short: as §1

[38] = target: Neu5Gc(a2-3)Gal(b1-4)GlcNAc(b1-3)Gal(b1-4)GlcNAc(b1-2)Man(a1-3)[Neu5Gc(a2-3)Gal(b1-4)GlcNAc(b1-3)Gal(b1-4)GlcNAc(b1-2)Man(a1-6)]Man(b1-4)GlcNAc(b1-4)GlcNAc
In short: as §1

Neu5Gc(a2-6)GalNAc = target: Neu5Gc(a2-6)GalNAc
In short: as §1

B1: Epa6 (Candida glabrata), Q6DTM7_CANGB (protein)
chain: MGSSHHHHHHSSGLVPRGSHMKDDYSSSLSNNNLGWTDPTEFPLGCSPNVTTPKNGLSMELYSYDYLKSGSNPCWDAAYLDPNYPRTGYKSHRLLAKVENVAGNINFYYHAPMGCTSLFDTLPQAYNYRTPLTMTNFTMLLYGYFKPKVTGYHTFTISADDLLFVNFGAGNAFDCCKRESSADDFGNYQAYAVWGSQTAKDDLTVHLDAGLYYPIRIFFNNRDNDGALSLTLKTESDPNPVIDFSDYFYSFDDTKDGCPGLVSYDTS
- glycan array binding signal (z-score) [1]: -0.229
- glycan array binding signal (z-score) (Fuc(a1-2)Gal(b1-4)Glc): -0.123
- glycan array binding signal (z-score) [2]: -0.318
- glycan array binding signal (z-score) [3]: -0.062
- glycan array binding signal (z-score) [4]: -0.257
- glycan array binding signal (z-score) [5]: 0.454
- glycan array binding signal (z-score) [6]: 0.197
- glycan array binding signal (z-score) (Fuc(a1-3)GlcNAc): -0.304
- glycan array binding signal (z-score) [7]: -0.263
- glycan array binding signal (z-score) (Fuc(b1-3)GlcNAc): -0.331
- glycan array binding signal (z-score) [8]: 3.7
- glycan array binding signal (z-score) (Gal(a1-3)GalNAc): 4.17
- glycan array binding signal (z-score) [9]: 6.23
- glycan array binding signal (z-score) (Gal(a1-4)Gal(b1-4)GlcNAc): 4.65
- glycan array binding signal (z-score) [10]: 4.02
- glycan array binding signal (z-score) [11]: 4.42
- glycan array binding signal (z-score) (Gal(a1-6)Glc): 8.63
- glycan array binding signal (z-score) (Gal(b1-2)Gal): 6.14
- glycan array binding signal (z-score) (Gal(b1-3)Gal(b1-4)GlcNAc): 10
- glycan array binding signal (z-score) [12]: 4.95
- glycan array binding signal (z-score) [13]: 5.98
- glycan array binding signal (z-score) [14]: 3.9
- glycan array binding signal (z-score) [15]: 0.257
- glycan array binding signal (z-score) [16]: -0.112
- glycan array binding signal (z-score) (Gal(b1-4)GlcNAc(b1-2)Man): -0.283
- glycan array binding signal (z-score) [17]: -0.198
- glycan array binding signal (z-score) [18]: -0.26
- glycan array binding signal (z-score) [19]: 0.07
- glycan array binding signal (z-score) (Gal3S6S(b1-4)GlcNAc): -0.306
- glycan array binding signal (z-score) [20]: -0.126
- glycan array binding signal (z-score) (GalNAc(b1-4)GlcNAc): -0.234
- glycan array binding signal (z-score) (GalNAc3S(b1-4)GlcNAc): -0.313
- glycan array binding signal (z-score) (Glc(a1-6)Glc(a1-6)Glc): -0.312
- glycan array binding signal (z-score) [21]: -0.306
- glycan array binding signal (z-score) [22]: -0.297
- glycan array binding signal (z-score) [23]: -0.255
- glycan array binding signal (z-score) (GlcNAc(b1-3)Man): -0.263
- glycan array binding signal (z-score) [24]: -0.357
- glycan array binding signal (z-score) [25]: -0.281
- glycan array binding signal (z-score) (Man(b1-4)GlcNAc): -0.332
- glycan array binding signal (z-score) [26]: -0.269
- glycan array binding signal (z-score) [27]: -0.343
- glycan array binding signal (z-score) [28]: -0.336
- glycan array binding signal (z-score) [29]: -0.347
- glycan array binding signal (z-score) [30]: -0.347
- glycan array binding signal (z-score) [31]: -0.325
- glycan array binding signal (z-score) [32]: -0.301
- glycan array binding signal (z-score) [33]: -0.311
- glycan array binding signal (z-score) [34]: -0.33
- glycan array binding signal (z-score) [35]: 0.25
- glycan array binding signal (z-score) [36]: -0.347
- glycan array binding signal (z-score) [37]: -0.331
- glycan array binding signal (z-score) [38]: -0.311
- glycan array binding signal (z-score) (Neu5Gc(a2-6)GalNAc): -0.311

— the supplement of paper PMC8728848
